A short description of assay [1]: HepG2 liver cancer cell viability effects, profiling panel, resazurin fluorescence, 24 h, PK04 Diversity Set (AID 1172). Note: test concentration not given here. To be noted: higher = more signal.
The nature of assay [2]: basal S. cerevisiae growth modulation, no modifier, primary screen, OD600, strain BY4716, 24 h, basal condition (AID 1173). To be noted: OD600, 24 h, higher = more signal, called active from +8 up or from −8 down.
The nature of assay [3]: MM1S myeloma cell viability, profiling panel, resazurin fluorescence, basal, 24 h, PK04 Diversity Set (AID 1174).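 Note: MM1S multiple myeloma cell line; test concentration not given here.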 The following applies: higher = more signal, called active from +8 up or from −8 down. A general note: The colour change of resazurin is a common sign of viable cells or microbes.
The target of assay [4] is Dihydroorotate dehydrogenase (quinone), mitochondrial (Plasmodium falciparum (isolate 3D7)) (UniProt Q08210). In words: PfDHODH enzyme inhibitors, primary screen, biochemical, C-terminal His tag, absorbance 600 nm (AID 1175).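 Note: recombinant parasite enzyme with a five histidine tag at its C terminus; test concentration not given here.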 The following applies: DCIP absorbance 600 nm, higher = more signal, called active from +8 up or from −8 down.
The nature of assay [5]: P. aeruginosa biofilm formation inhibitors, primary screen, strain PAO1, LB-PBS medium, absorbance 600 nm (AID 1176). Note: test concentration not given here. The following applies: P. aeruginosa PAO1 growth/biofilm, A600, 12 h; higher = more signal.
A short description of assay [6]: S. cerevisiae RM11-1a growth modifiers, primary screen, strain RM11-1a, OD600, basal, 24 h (AID 1177).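 Note: cultures grown under basal conditions with no added stressor; test concentration not given here.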 To be noted: OD600, 24 h, higher = more signal, called active from +8 up or from −8 down.
Assay [7] in a line: E. coli acrAB mutant growth effects, primary screen, E. coli filamentation inducers, strain DRC39, OD650, 24 h (AID 1178).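 Note: growth measured as culture turbidity by optical density at 650 nm; test concentration not given here.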 The following applies: higher = more signal, called active from +8 up or from −8 down.
A short description of assay [8]: E. coli acrAB mutant growth effects, primary screen, E. coli filamentation inducers, strain DRC39, OD650, 48 h (AID 1179).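 Note: screen aims at cell division blockers that make cells filament.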 To be noted: E. coli DRC39 delta-acrAB growth, higher = more signal, called active from +8 up or from −8 down.
Assay [9] is described as follows: RPMI8226 myeloma cell viability, profiling panel, resazurin fluorescence, basal, 24 h, PK04 Diversity Set (AID 1180).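 Note: RPMI8826 multiple myeloma cell line at 5000 cells per well; test concentration not given here.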 To be noted: higher = more signal.
Assay [10] has as its target E3 ubiquitin-protein ligase XIAP (Homo sapiens) (UniProt P98170). In words: XIAP binders, primary screen, biophysical, small-molecule microarray, fluorescence 635 nm (AID 1181).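 Note: score merges 667 nm emission and signal to noise over triplicate slides.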 The following applies: small-molecule microarray binding, higher = more signal.

Activity calls are given as the source filed them. Unless noted, the rule behind the calls is not given here.

Dihydroorotate dehydrogenase (quinone), mitochondrial (Plasmodium falciparum (isolate 3D7)), sequence (Q08210 whole entry, looked up): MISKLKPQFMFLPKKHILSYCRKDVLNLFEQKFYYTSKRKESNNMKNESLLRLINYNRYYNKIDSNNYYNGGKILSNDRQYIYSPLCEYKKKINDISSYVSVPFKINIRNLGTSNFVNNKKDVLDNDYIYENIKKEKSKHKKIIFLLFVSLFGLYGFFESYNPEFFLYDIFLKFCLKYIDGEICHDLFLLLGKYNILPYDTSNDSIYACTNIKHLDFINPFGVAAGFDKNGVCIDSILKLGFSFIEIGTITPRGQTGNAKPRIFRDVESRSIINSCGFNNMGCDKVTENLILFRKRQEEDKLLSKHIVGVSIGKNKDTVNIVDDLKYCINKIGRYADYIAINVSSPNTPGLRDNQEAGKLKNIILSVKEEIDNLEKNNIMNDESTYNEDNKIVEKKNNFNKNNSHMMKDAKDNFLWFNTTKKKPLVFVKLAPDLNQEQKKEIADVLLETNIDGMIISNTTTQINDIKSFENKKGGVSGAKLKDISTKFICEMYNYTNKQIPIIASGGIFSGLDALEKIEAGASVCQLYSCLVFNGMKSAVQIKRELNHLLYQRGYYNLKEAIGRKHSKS
E3 ubiquitin-protein ligase XIAP (Homo sapiens), sequence (P98170 whole entry, looked up): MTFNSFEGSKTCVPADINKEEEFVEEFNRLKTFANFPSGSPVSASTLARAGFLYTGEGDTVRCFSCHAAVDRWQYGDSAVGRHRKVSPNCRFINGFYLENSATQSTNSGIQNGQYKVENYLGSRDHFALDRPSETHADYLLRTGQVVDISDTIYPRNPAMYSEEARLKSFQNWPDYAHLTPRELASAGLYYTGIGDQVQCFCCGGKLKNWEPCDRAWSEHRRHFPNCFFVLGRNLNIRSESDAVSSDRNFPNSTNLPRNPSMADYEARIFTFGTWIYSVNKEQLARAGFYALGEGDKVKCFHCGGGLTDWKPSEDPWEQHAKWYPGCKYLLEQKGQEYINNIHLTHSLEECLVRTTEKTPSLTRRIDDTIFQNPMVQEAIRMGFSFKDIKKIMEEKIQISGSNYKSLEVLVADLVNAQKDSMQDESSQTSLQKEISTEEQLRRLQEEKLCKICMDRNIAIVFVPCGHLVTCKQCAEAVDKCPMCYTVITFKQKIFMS

In the case of `C=CC[C@@H]1C=C[C@H](ON=C(C)CCN2CCCCc3nc(C)c(C)cc32)[C@@H](CO)O1`, the z-score is 0.162 in assay [1]; 0.399 (inactive) in assay [2]; -0.201 (inactive) in assay [3]; 0.323 (inactive) in assay [5]; 0.334 (inactive) in assay [6]; -0.275 (inactive) in [7]. Moreover, the z-score in [8] is -0.681 (inactive); in [9], -0.103. Besides, the composite z-score in assay [4] is -0.923 (inactive); in [10] it was 0.183.
`COC(=O)[C@H](C)NC(=O)CCC1CC(OC(=O)NCc2ccc3c(c2)OCO3)CC2(CCCC(COC(=O)NCCc3ccc(Cl)cc3)O2)O1` (stereo not given in full): the z-score in assay [1] is 0.388; in [2], 0.515 (inactive); in assay [3], -0.682 (inactive); in assay [5] it was -0.965 (inactive); in assay [6], 0.88 (inactive); in [7], 0.616 (inactive). The z-score in assay [8] was -0.729 (inactive); in assay [9] it was 0.0968. Further, the composite z-score was 0.0925 (inactive) in assay [4] and -0.0559 in [10].
In the case of `O=C1[C@H]2[C@H]3[C@H](O)[C@H](O)CC(=NOC[C@@H](O)COCc4ccco4)[C@@H]3CC[C@H]2C(=O)N1Cc1ccc2c(c1)OCO2`, the z-score in [1] is 0.351; in [2], 0.182 (inactive); in assay [3], -0.524 (inactive); in [5], 0.0578 (inactive); in assay [6], 0.865 (inactive); in [7] it was 0.764 (inactive). Moreover, the z-score in assay [8] is 1.29 (inactive); in [9], 0.501. Further, the composite z-score in [4] is -0.395 (inactive); in assay [10], -0.148.
As to `C[C@@H]1CC[C@@H](C(=O)O)N[C@H]1c1cccc(N2CCOCC2)c1`, the z-score in assay [1] is 0.764; in [2] it was -1.62 (inactive); in [3], 0.7 (inactive); in assay [5], 0.143 (inactive); in assay [6], -0.206 (inactive); in assay [7] it was 1.32 (inactive). The z-score was 1.13 (inactive) in [8] and 0.198 in [9]. Further, the figures for the composite z-score in [4] and in assay [10] were 0.18 (inactive) and 0.13, respectively.
For `O=C1CCCC=C1C(O)c1ccc([N+](=O)[O-])cc1` (stereo not given), the z-score in assay [1] is -0.426; in assay [2] it was -0.851 (inactive); in assay [3] it was -0.57 (inactive); in assay [5], -0.47 (inactive); in assay [6], -0.66 (inactive); in [7], 0.47 (inactive). Also, the z-score in [8] is 0.4 (inactive); in assay [9], -0.865. The composite z-score in assay [4] is -0.42 (inactive); in assay [10] it was -0.0019.
Regarding `CO[C@@H]1COC(=O)[C@H](CCSC)NC(=O)CC=C[C@@H](C)COC(=O)[C@@H]2CCCN2C(=O)CC=C[C@H]1C`, the z-score is 0.64 in assay [1]; -0.691 (inactive) in assay [2]; 0.89 (inactive) in [3]; -0.92 (inactive) in assay [5]; -0.572 (inactive) in [6]; -0.0629 (inactive) in assay [7]. The z-score is -0.733 (inactive) in assay [8] and 0.652 in assay [9]. The composite z-score in [4] was -0.0517 (inactive); in [10] it was -0.0277.
For the molecule `CC(=O)OC[C@H]1O[C@H](CC=NOC(C)CN2CCCc3nc(C)c(C)cc32)C=C[C@@H]1OC(C)=O` (stereo not given in full), the z-score in assay [1] is -0.368; in assay [2], -0.494 (inactive); in assay [3] it was 0.161 (inactive); in assay [5], -0.373 (inactive); in assay [6], 0.634 (inactive); in assay [7], 0.603 (inactive). For the same molecule, the results for the z-score in [8] and in assay [9] were -0.147 (inactive) and 0.12, respectively. Moreover, the composite z-score is 0.159 (inactive) in [4] and 0.145 in assay [10].
Take `CCN1C(=O)[C@H]2[C@H]3[C@H](O)[C@H](O)CC(=NNC(=O)OCc4ccccc4)[C@H]3CC[C@H]2C1=O`: the z-score in assay [1] was -0.0019; in assay [2] it was -0.277 (inactive); in [3] it was -0.193 (inactive); in assay [5], 0.814 (inactive); in assay [6] it was -0.727 (inactive); in assay [7] it was -0.47 (inactive). In addition, the results for the z-score in assay [8] and in assay [9] were -1.79 (inactive) and -0.163, respectively. In addition, the composite z-score in [4] is -0.052 (inactive); in [10] it was -0.102.
With `CC(=O)OC[C@H]1O[C@H](C#CCC2CCCCC2)C=C[C@@H]1OC(C)=O`, the z-score in [1] is 0.0616; in assay [2], -3.69 (inactive); in assay [3] it was -2.52 (inactive); in assay [5], 0.781 (inactive); in assay [6], 0.143 (inactive); in [7], 1.07 (inactive). The z-score was 0.591 (inactive) in assay [8] and -1.24 in assay [9]. Further, the composite z-score was -0.529 (inactive) in [4] and -0.0314 in [10].
As to `COCCNC(=O)OCC1CCCC2(CC(OC(=O)NCc3cccc4ccccc34)CC(CCC(=O)N[C@@H](C)C(=O)OC)O2)O1` (stereo not given in full), the z-score in assay [1] was 1.77; in assay [2], -0.0524 (inactive); in assay [3] it was 0.343 (inactive); in assay [5] it was -0.303 (inactive); in [6] it was 1.36 (inactive); in [7], 0.17 (inactive). Besides, the z-score in [8] is 0.812 (inactive); in assay [9] it was 0.79. Moreover, the figures for the composite z-score in assay [4] and in [10] were 0.124 (inactive) and -0.0999, respectively.
Take `CC(C)[C@@H](OCc1ccccc1)[C@H](C)CON=C1[C@H]2CCn3c(=O)n(-c4ccccc4)c(=O)n3[C@H]2[C@H](O)[C@@H]2O[C@H]12`: the z-score in assay [1] was -0.486; in assay [2] it was -1.96 (inactive); in assay [3], -0.704 (inactive); in assay [5] it was -0.348 (inactive); in [6], -0.402 (inactive); in [7], 0.961 (inactive). Moreover, the z-score in assay [8] is 0.876 (inactive); in assay [9], -0.789. Moreover, the results for the composite z-score in [4] and in [10] were -1.78 (inactive) and -0.193, respectively.
For the molecule `CCOC(=O)CCN1C(=O)[C@H]2[C@H]3[C@H](O)[C@H](O)CC(=NOCC=C(C)CCC=C(C)C)[C@@H]3CC[C@H]2C1=O`, the z-score was 0.046 in assay [1]; 0.448 (inactive) in assay [2]; -0.836 (inactive) in assay [3]; 0.176 (inactive) in assay [5]; -0.839 (inactive) in assay [6]; -1.15 (inactive) in [7]. Besides, the z-score in assay [8] was -0.209 (inactive); in assay [9], -0.871. Moreover, the composite z-score in assay [4] is 0.69 (inactive); in [10] it was 0.175.
On to `O=C1[C@H]2[C@H]3[C@H](O)[C@H](O)CC(=NOC[C@@H](O)COCc4ccco4)[C@@H]3CC[C@H]2C(=O)N1Cc1ccccc1`, for which the z-score in [1] was 0.379; in assay [2], -1.64 (inactive); in [3], -0.737 (inactive); in assay [5], -1.01 (inactive); in assay [6], -0.426 (inactive); in assay [7], 0.17 (inactive). Further, the figures for the z-score in assay [8] and in [9] were 0.616 (inactive) and 0.569, respectively. The composite z-score in assay [4] was -0.137 (inactive); in [10], -0.194.

Source of the values: PubChem BioAssay.
